A selection: hits, their analogues and other compounds. The true share with any hit is near 1.2%.
IL1B NFkB pot: enhances IL-1B driven NFkB nuclear translocation | AID 819 | actives 0.3% (n = 94,000) | HUVEC IL-1B NFkB p65 nuclear translocation imaging | activation, % at 2 µM;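 active = activation above 40%, about the mean plus 3 SD, also judged a hit on visual image review; inconclusive = activation above 40% but not a hit on visual review; inactive = activation not above 40% and no visual hit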;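 also: percent activation is computed from the nuclear over cytoplasmic p65 intensity ratio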
Phagocyt inh: inhibitors of macrophage phagocytosis; J774A.1 macrophage IgG-bead phagocytosis, imaging; inhibition, % at 5 µM; actives 0.07% (n = 110,000); AID 1029;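 active = inhibition above the mean of the plate negative controls plus 5 SD, cut at about 13% in these data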;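 also: phagocytic index as fraction of beads internalized from green versus red external bead signal; plate controls were DMSO negative control for no effect and cytochalasin-D positive control for full effect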
VCAM1 TNFa inh: reduces TNF alpha induced VCAM1 expression in HUVEC; HUVEC TNFa-induced VCAM-1 immunofluorescence, high-content imaging; inhibition, % at 2 µM; actives 0.48% (n = 95,000);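 active = inhibition above the batch mean plus 3 SD, with images confirmed as a hit by eye, cut at about 37% in these data; inconclusive = inhibition above that limit but hit not confirmed in images; inactive = inhibition not above that limit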;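 also: 0% = TNF-stimulated DMSO wells and 100% = unstimulated control wells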
IL1B cytotox: toxic to HUVEC cells under IL-1B stimulation. HUVEC cell count loss, Hoechst imaging, IL-1B stimulated. cell count reduction, % at 2 µM. actives 0.41% (n = 94,000). AID 845;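 active = cell count reduction more than 3 SD above the screen-wide mean, cut at about 70% in these data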;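 also: normalized per plate to untreated control cells as the no-loss baseline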
TNFa cytotox: toxic to HUVEC cells under TNF alpha stimulation; HUVEC TNFalpha-stimulated, Hoechst cell count, imaging; cell count reduction, % at 2 µM; actives 0.17% (n = 93,000); AID 848;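 active = cell count reduction exceeding the screen mean by over 5 SD, scaled to untreated wells per plate, cut at about 78% in these data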;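 also: cells counted after 24 h of TNF alpha exposure following the 1 h pretreatment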
NFkB transloc inh: blocks IL-1B driven NFkB nuclear translocation in HUVEC cells | inhibition, % at 2 µM | HUVEC IL-1B NFkB p65 nuclear translocation imaging | actives 0.43% (n = 94,000);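 active = inhibition above about 30% together with a positive call from visual inspection of the well image, limit read from the data; inconclusive = inhibition above a set limit but visual check negative; inactive = inhibition not above a set limit, visual check negative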;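 also: nuclear over cytoplasmic p65 intensity ratio measured by imaging; 0% = IL-1B stimulated DMSO wells and 100% = unstimulated DMSO wells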
Active calls of the source: *; ? = inconclusive; · = not tested or not shown.

SMILES	IL1B NFkB pot	Phagocyt inh	VCAM1 TNFa inh	IL1B cytotox	TNFa cytotox	NFkB transloc inh
Cc1cc(C)cc(NC(=O)c2ccc(CNc3c(N4CCOCC4)c(=O)c3=O)cc2)c1	1	·	7	-2	-25	-1
O=C(O)c1cc(C(=O)O)c(-c2ccccc2)c(C(=O)O)c1	-6	0	-17	6	-1	6
COC(=O)C(CC(=O)c1ccc(Cl)cc1)c1ccc(C(C)C)cc1 (stereo not drawn)	3	0	4	-17	-8	-3
O=C(CSc1nc(-c2ccc(F)cc2)cc(C(F)(F)F)n1)Nc1ccc2c(c1)OCO2	·	-4	·	·	·	·
Cc1cccc(-n2ccnc2SCC(=O)Nc2nccs2)c1C	16	2	4	-14	-10	-16
CCOC(=O)N1CCC(Nc2c(NCCCN(C)Cc3ccccc3)c(=O)c2=O)CC1	42*	0	12	-7	-27	-42
Brc1ccc(-c2nnc3ccc(Nc4ccccc4)nn23)cc1	·	-14	·	·	·	·
CC(C(=O)Nc1ccccc1Oc1ccccc1)c1ccccc1 (stereo not drawn)	·	-1	·	·	·	·
COc1ccc(C2C3=C(Nc4ncnn42)c2ccccc2CCC3)cc1 (stereo not drawn)	22	0	10	-16	4	-22
NC(=S)N/N=C/c1ccc(-c2cc(Cl)ccc2Cl)o1	8	0	54*	3	9	-8
NC(=O)C1(N2CCCCC2)CCN(C(=O)c2cccs2)CC1	40*	-1	23	8	-32	-40
Cc1cc(C)c(S(=O)(=O)Nc2ccc3c4c(cccc24)CC3)c(C)c1	-42	·	89*	59	57	42*
COc1cccc(CNCCNC(=O)c2ccco2)c1OC	42*	0	-10	-26	1	-42
O=C(c1cccs1)N1CCN(C2CCCCC2)CC1	13	0	-3	-14	-14	-13
Cn1c2c(c(=O)n(C)c1=O)C(C(F)(F)F)(C(F)(F)F)N=C(CCC1CCCCC1)N2	·	-2	·	·	·	·
Cc1cc(C)cc(NC(=O)CC2NCCNC2=O)c1 (stereo not drawn)	15	0	86*	-4	-29	-15
CCn1c(SCC(=O)Nc2cccc(NC(=O)c3cccs3)c2)nnc1-c1ccncc1	42*	-3	-8	-40	-33	-42
Cc1ccc2nc(Cl)c(/C=N/Nc3nc(C)cc(C)n3)c(=O)n2c1	·	-4	·	·	·	·
N#Cc1c(SCC(N)=O)nc2c(c1-c1ccc(OCc3ccccc3)cc1)CCCC2	3	·	-27	86*	-36	-3
Cc1cc(C)c(C#N)c(SCc2ccccc2)n1	-20	·	-2	91*	-12	20
CC(C)Sc1nc2c(c(=O)n1-c1ccc(F)cc1)SCC2	8	-2	94*	-18	6	-8
Cc1csc(NC(=O)c2ccco2)n1	44*	-1	15	-24	-10	-44
O=C(NC1CCCCC1)NC1CCN(CC(=O)N2CCOCC2)CC1	-12	-2	15	-3	-13	12
CCC12CN(C(=O)c3ccc(C)cc3)CC(CC)(CN(C(=O)c3ccc(C)cc3)C1)C2=O	·	-1	·	·	·	·
COc1ccccc1-c1cc(C(F)(F)F)nc(S(=O)(=O)CCCC(=O)N2CCCCC2C)n1 (stereo not drawn)	-11	0	71*	-34	-15	11
SMILES	IL1B NFkB pot	Phagocyt inh	VCAM1 TNFa inh	IL1B cytotox	TNFa cytotox	NFkB transloc inh
Cc1cccc(NC(=O)CSc2nc3ccc(NC(=O)CSc4nnnn4-c4ccccc4)cc3s2)c1C	5	-1	44*	9	25	-5
O=C(C1CCCN(S(=O)(=O)c2ccc(Br)s2)C1)N1CCCCCC1 (stereo not drawn)	-33	4	14	-3	-4	33*
CCOC(=O)c1c(NC(=O)CN2C(=O)NC3(CCC(CC)CC3)C2=O)sc(C)c1-c1ccc(C)cc1 (stereo not drawn)	·	-11	·	·	·	·
CSc1ccc(CN(C)CC(=O)Nc2cccc(Br)c2)cc1	·	-2	·	·	·	·
CCn1c(CN2CCN(c3cccc(C)c3C)CC2)n[nH]c1=S	·	-3	·	·	·	·
COc1cc(NC(=O)c2ccc(COCC(F)(F)F)cc2)cc(OC)c1OC	-3	-1	-7	-64	-12	3
O=S(=O)(/C=C/c1ccccc1)Oc1ccccc1	9	166*	14	-17	-6	-9
O=C1C2CCCN2C(=O)N1CCCCN1CCN(c2cccc(Cl)c2)CC1 (stereo not drawn)	·	-4	·	·	·	·
CCc1ccc(N2C(=O)C3C4CCC(C4=C(C)C)C3C2=O)cc1 (stereo not drawn)	·	2	·	·	·	·
